# According to PubChem BioAssay AID493203 (National Center for Advancing Translational Sciences (NCATS), 2011):
# Records with an inconclusive call do not appear. Where a call stands in place of a potency, no number is given. Active and inactive are the calls of the source. The call rests on the fitted dose curve; in most records, active means well fitted activation curve with a large enough effect; inconclusive means small, poorly fitted or top-dose-only effect; inactive means flat fitted curve, though single readings scatter.
# Experiment: qHTS Assay for NPC1 Promoter Activators: Initial hit validation from the primary screen
# Conditions: Huh7 NPC1 promoter-luciferase reporter, luminescence, 24 h; series mostly up to 46.1 µM
# In short: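 Promoter activation measured as luciferase luminescence (Amplite reagent, 10 minutes ambient) after 24 hours' compound exposure at 37C. Cells: NPC1-luciferase Huh7, 1500 per well, reduced-serum OP-MEM I plus 10% FBS.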
# Potency means the concentration at half of the fitted maximal effect.
row,Structure (SMILES),Potency
1,CC(Sc1ncnc2c1cnn2-c1ccccc1)C(=O)Nc1ccc(N2CCOCC2)cc1 (stereo not drawn),inactive
2,Nc1nc(SCCO)[nH]c(=O)c1NC(=O)c1ccco1,inactive
3,CCCNC(=O)C1CCN(S(=O)(=O)c2ccc3[nH]c(=O)ccc3c2)CC1,inactive
4,O=C(NC1CCCC1)C(c1ccc(F)cc1)N(C(=O)c1csnn1)c1ccccc1 (stereo not drawn),inactive
5,CC(=O)[C@@H]1[C@@H](C(=O)c2ccc(C)cc2)[C@]2(C(=O)Nc3ccccc32)[C@H]2C=Cc3cc(F)ccc3N12,inactive
6,N#CC/C(N)=N/NC(=O)CCCNc1ncc(C(F)(F)F)cc1Cl,15.8 µM (active)
7,COCCNC(=O)Cn1nc(-c2ccccc2)c2ccccc2c1=O,inactive
8,Brc1ccccc1-c1nnc(CSc2nnc3sc4ccccc4n23)o1,inactive
9,N#C/C(=N\Nc1ccc(Cl)cc1)C(=N)N1CCCCC1,0.281 µM (active)
10,O=C(CSc1nnc(-c2ccccn2)o1)Nc1ccccc1F,1.12 µM (active)
11,Cc1[nH]n(-c2cccc3ccccc23)c(=O)c1/C=N/c1sc2c(c1C#N)CCC2,inactive
12,CN(C)C(=O)[C@H]1C[C@H]1[C@@H](O)[C@H](CO)NC(=O)[C@H](COCc1ccccc1)NC(=O)OC(C)(C)C,inactive
13,Cc1nn(CCCC(=O)NCc2ccc(F)cc2)c(C)c1[N+](=O)[O-],inactive
14,C=CCc1ccc(OCCOCCNCCOC)c(OC)c1,inactive
15,O=C(NCCSCc1c(F)cccc1Cl)c1ccc(CN2CCOCC2)cc1,inactive
16,CC1CC(C)CN(CC(=O)N2CCOCC2)C1 (stereo not drawn),inactive
17,Cc1ccc(C(=O)Nc2nnc(S(=O)(=O)N3CCOCC3)s2)cc1,inactive

row,Structure (SMILES),Potency
1,CCOC(=O)c1csc(COc2ccc(OC)cc2)n1,0.705 µM (active)
2,CNC(=O)Cn1nc(C)c2ccccc2c1=O,inactive
3,NC(=O)C1(NC(=O)[C@@H]2CC3(CC(c4cccc(NC(=O)[C@@H]5CCC(=O)N5)c4)=NO3)CN2C(=O)c2ccccc2)CC1 (stereo partly drawn),inactive
4,COc1ccc(C)cc1N(C(=O)CNC(=O)c1ccco1)C(C(=O)NC1CCCC1)c1cccnc1 (stereo not drawn),inactive
5,Nc1ccc(C(=O)Nc2ccccc2N)cc1,15.8 µM (active)
6,COc1ccc(NC(=O)CSc2ccc([N+](=O)[O-])cc2)cc1S(=O)(=O)N1CCOCC1,inactive
7,CCN(Cc1nc2cc(Cl)ccc2c(=O)[nH]1)C(=O)C1CC(=O)N(c2cccc3ccccc23)C1 (stereo not drawn),inactive
8,O=C(CSc1nnc(-c2ccccn2)o1)Nc1ccccc1Cl,1.25 µM (active)
9,Cc1ccc(CNC(=O)Nc2ccc(C)cc2)cc1,25 µM (active)
10,CCCCn1c(CCNC(=O)c2cccs2)nc2ccccc21,inactive
11,O=C(CCc1cccc(Cl)c1)NC1CCCN(Cc2ccccc2F)C1 (stereo not drawn),inactive
12,COc1ccc(/C=C\C(=O)c2c(O)ccc3c(C)cc(=O)oc23)cc1OC,inactive
13,Cc1nnc2n(c1=O)N=C(c1ccc(Cl)cc1)CS2,1.12 µM (active)
14,O=C(NCCc1ccccc1)c1cc2ncc(Br)cn2n1,14.1 µM (active)
15,COc1cccc(NC(=O)CN2C(=O)CSc3ccc(S(=O)(=O)N4CCC(C)CC4)cc32)c1,inactive
16,CCOC(=O)C1(Cc2cccc(Cl)c2)CCCN(C(=O)CCSC)C1 (stereo not drawn),inactive
